{
  "source": "PubChem BioAssay (NCATS)",
  "note": "Results filed as inconclusive are left out. A number with no mark means an inactive call. Calls follow the shape of the dose curve; as a rule, active = well fitted inhibition curve with a large enough effect; inconclusive = small, poorly fitted or top-dose-only effect; inactive = flat fitted curve, though single readings scatter. % is scaled to controls: 0 for no effect and ±100 for the full control effect.",
  "data": [
    {"test_system": "KB-3-1", "assay": "Cytotoxic Profiling of Annotated Libraries Using Quantitative High-Throughput Screening (AID 1296008); also: nearly all actives have a fitted effect of over 60% in size", "settings": "Five cell lines viability, CellTiter-Glo ATP luminescence, 48-72 h; max response: active compounds read low", "description": "Cell-based phenotypic screening is a commonly used approach to discover biological pathways, novel drug targets, chemical probes and high-quality hit-to-lead molecules. Many hits identified from high-throughput screening campaign are ruled out through a series of follow-up potency, selectivity/specificity, and cytotoxicity assays. Prioritization of molecules with little or no cytotoxicity for a more in-depth downstream evaluation influence the future direction of projects, so cytotoxicity profiling of the screening libraries at early stage is essential for increasing the likelihood of candidate success. […] For the annotated library, we also examined the primary targets and mechanistic pathways regularly associated with cell death. To our knowledge, this is the first study to use high-throughput screening to profile large libraries for cytotoxicity assessment in both normal and cancer cell lines. In summary, the results generated here constitutes a valuable resource for the scientific community and provides insight on identifying cytotoxic compounds with particular mechanisms of action, and prioritizing compounds with suitable cytotoxicity profile for further evaluation.\nA pintool (Kalypsys) was used to transfer 23 nL of compound solution to the 1536-well assay plates. After 48 or 72 hr incubation at 37 degree Celsius, 5% CO2 and 95% humidity, 2.5 uL of CellTiter-Glo (Promega) was dispensed into each well using a dispenser (Aspect Automation, St. Paul, MN) with solenoid valves (Lee Valves, Westbrook CT). Plates were left at room temperature for 10 min before imaging the ATP-coupled luminescence using a ViewLux microplate imager (PerkinElmer, Waltham, MA).", "units": {"max response": "%"}, "values": [
      {"smiles": "CCCCCCCC/C=C\\CCCCCCCC(=O)NCc1ccc(O)c(OC)c1", "max response": -3.68},
      {"smiles": "CCN(CC)CCNC(=O)c1cc(S(C)(=O)=O)ccc1OC", "max response": 6.27},
      {"smiles": "COc1cc(C(=O)OCCCN2CCCN(CCCOC(=O)c3cc(OC)c(OC)c(OC)c3)CC2)cc(OC)c1OC", "max response": -1.09},
      {"smiles": "CC(C)[N+](C)(CCOC(=O)C1c2ccccc2Oc2ccccc21)C(C)C", "max response": -0.425},
      {"smiles": "CN1C(=O)CC[C@H]1c1cccnc1", "max response": 0.0726},
      {"smiles": "COc1ccc(CCN(C)CCCC(C#N)(c2cc(OC)c(OC)c(OC)c2)C(C)C)cc1OC", "note": "(stereo not given)", "max response": -0.362},
      {"smiles": "CC(C)(C)NCC(O)c1cc(O)cc(O)c1", "note": "(stereo not given)", "max response": -2.33},
      {"smiles": "C[n+]1cc2c3c(ccc2c2ccc4cc5c(cc4c21)OCO5)OCO3", "max response": -95.7},
      {"smiles": "NC(N)=NC(=O)Cc1c(Cl)cccc1Cl", "max response": 6.63},
      {"smiles": "OCCN1CCN(CCCN2c3ccccc3C=Cc3ccccc32)CC1", "max response": -12.9},
      {"smiles": "CCC(=O)c1ccc2c(c1)N(CCCN(C)C)c1ccccc1S2", "max response": -0.0737},
      {"smiles": "OC(CCN1CCCCC1)(c1ccccc1)C1CCCCC1", "note": "(stereo not given)", "max response": -15.6},
      {"smiles": "CCc1c(C)[nH]c2c1C(=O)C(CN1CCOCC1)CC2", "note": "(stereo not given)", "max response": -8.21},
      {"smiles": "CCc1cccc(N(C)C(N)=Nc2cccc3ccccc23)c1", "max response": -7.55},
      {"smiles": "CN/C(=C\\[N+](=O)[O-])NCCSCc1ccc(CN(C)C)o1", "max response": 15},
      {"smiles": "C[N+](C)(C)CCOC(N)=O", "max response": 27.4},
      {"smiles": "C[N+](C)(C)CCOC(=O)CCC(=O)OCC[N+](C)(C)C", "max response": 1.17},
      {"smiles": "Cc1nnc(SCC2=C(C(=O)O)N3C(=O)[C@@H](NC(=O)Cn4cnnn4)[C@H]3SC2)s1", "max response": 4.46},
      {"smiles": "CCO/C([O-])=N/c1c[n+](N2CCOCC2)no1", "max response": -5.15},
      {"smiles": "Cc1nc2sccn2c(=O)c1CCN1CCC(=C(c2ccc(F)cc2)c2ccc(F)cc2)CC1", "max response": -12.7},
      {"smiles": "CCN(CC)CC(=O)Nc1c(C)cccc1C", "max response": -0.324},
      {"smiles": "Cc1nc2ccccn2c(=O)c1CCN1CCC(C(=O)c2ccc(F)cc2)CC1", "max response": -5.16},
      {"smiles": "CC1=C(C)C(=O)C(CCCCC#CCCCC#CCO)=C(C)C1=O", "max response": -7.44},
      {"smiles": "Cc1nc2c([nH]1)c(=O)n(C)c(=O)n2Cc1ccco1", "max response": 16.5},
      {"smiles": "CN1CCN(C2=Nc3ccccc3Oc3ccc(Cl)cc32)CC1", "max response": 6.07},
      {"smiles": "COC(=O)[C@@H](N)Cc1ccc(O)c(O)c1", "max response": -3.59},
      {"smiles": "CC(C)COCC(CN(Cc1ccccc1)c1ccccc1)N1CCCC1", "note": "(stereo not given)", "max response": -4.17},
      {"smiles": "CN(C)CC/C=C1\\c2ccccc2COc2ccccc21", "max response": 4.58},
      {"smiles": "CO[C@@]1(NC(=O)CSCC#N)C(=O)N2C(C(=O)O)=C(CSc3nnnn3C)CS[C@@H]21", "max response": 1.86},
      {"smiles": "COC(=O)C1=C(C)NC(C)=C(C(=O)OCCN(C)Cc2ccccc2)C1c1cccc([N+](=O)[O-])c1", "note": "(stereo not given)", "max response": -10.4},
      {"smiles": "CC(C)(Oc1ccc(CCNC(=O)c2ccc(Cl)cc2)cc1)C(=O)O", "max response": 2.41},
      {"smiles": "CC(C)(C)c1ccc(C(=O)CCCN2CCC(OC(c3ccccc3)c3ccccc3)CC2)cc1", "max response": -0.417},
      {"smiles": "C[C@]12CCC(=O)C=C1CC[C@@H]1[C@@H]2CC[C@@]2(C)[C@H]1CC[C@]2(O)C(=O)CO", "max response": -11.6},
      {"smiles": "NC(=O)c1ncn([C@@H]2O[C@H](CO)[C@@H](O)[C@H]2O)c1O", "max response": 8.08},
      {"smiles": "COc1cc(Cc2cnc(N)nc2N)cc(OC)c1OC", "max response": 8.08},
      {"smiles": "CN=C(NC#N)NCCSCc1nc[nH]c1C", "max response": -9.62},
      {"smiles": "NC(=O)c1cn(Cc2c(F)cccc2F)nn1", "max response": -1.38},
      {"smiles": "CCOC(=O)C1=C(C)NC(C)=C(C(=O)OC)C1c1cccc(Cl)c1Cl", "note": "(stereo not given)", "max response": -8.74},
      {"smiles": "Cc1ccc(/C(=C\\CN2CCCC2)c2ccccn2)cc1", "max response": 18.1},
      {"smiles": "CC(=O)OC(C)C[N+](C)(C)C", "note": "(stereo not given)", "max response": 6}
    ]}
  ]
}
